In PubChem BioAssay AID1159580 (chemical genetic matrix, 2015):
Several values for one entry are separate records, joined by “and”; a condition that tells them apart may be missing. Identical values can stand only once. Among all 5,500 compounds or so, about 2,000 (36%) were called active. About 18% were inconclusive and are not listed. Cut-off read from the data, not from the text of the source: active = normalized growth mostly below about 0.91 (no sharp cut-off); inconclusive = no clear call, values can overlap the other calls; inactive = mostly above about 0.92. Some of the results follow.

Experiment: chemical genetic growth profiling, strain panel (AID 1159580);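 note: tested at 20 µM; growth read once vehicle control cultures reached saturation at 30 °C; 1 = growth at the plate median or of vehicle wells; lower values mean less growth of the strain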
Conditions: S. cerevisiae deletion strains, growth OD

Measured: normalized growth

COc1ccc(-c2cc(=O)c3ccccc3o2)cc1
0.277 (active) and 0.975 (inactive): locus YJL095W, strain BCK1, stronger effect = lower value
active: locus YAL013W, strain DEP1, stronger effect = lower value 0.682 | locus YAL021C, strain ccr4, stronger effect = lower value 0.888 | locus YAL026C, strain drs2, stronger effect = lower value 0.828 | locus YAL030W, strain snc1, stronger effect = lower value 0.905 | locus YBL061C, strain skt5, stronger effect = lower value 0.869 | locus YBR009C, strain hhf1, stronger effect = lower value 0.725 | locus YBR023C, strain chs3, stronger effect = lower value 0.811 | locus YBR171W, strain sec66, stronger effect = lower value 0.869 | locus YBR231C, strain swc5, stronger effect = lower value 0.857 | locus YBR279W, strain paf1, stronger effect = lower value 0.881 | locus YCL011C, strain gbp2, stronger effect = lower value 0.809 | locus YCL016C, strain dcc1, stronger effect = lower value 0.781 | locus YCL029C, strain bik1, stronger effect = lower value 0.753 | locus YCL061C, strain MRC1, stronger effect = lower value 0.833 | locus YCL069W, strain vba3, stronger effect = lower value 0.863 | locus YDL035C, strain GPR1, stronger effect = lower value 0.656 | locus YDL040C, strain nat1, stronger effect = lower value 0.923 | locus YDL074C, strain BRE1, stronger effect = lower value 0.452 | locus YDL101C, strain DUN1, stronger effect = lower value 0.655 | locus YDL192W, strain arf1, stronger effect = lower value 0.685 | locus YDR101C, strain arx1, stronger effect = lower value 0.884 | locus YDR137W, strain rgp1, stronger effect = lower value 0.53 | locus YDR162C, strain NBP2, stronger effect = lower value 0.274 | locus YDR195W, strain ref2 1.3 [resistant] | locus YDR297W, strain sur2, stronger effect = lower value 0.899 | locus YDR318W, strain mcm21, stronger effect = lower value 0.792 | locus YDR335W, strain msn5, stronger effect = lower value 0.902 | locus YDR388W, stronger effect = lower value 0.807 | locus YDR392W, strain spt3, stronger effect = lower value 0.406 | locus YDR502C, strain sam2, stronger effect = lower value 0.757 | locus YEL003W, strain gim4, stronger effect = lower value 0.79 | locus YEL037C, strain rad23, stronger effect = lower value 0.904 | locus YEL061C, strain CIN8 (second series), stronger effect = lower value 0.904 | locus YEL061C, strain CIN8, stronger effect = lower value 0.672 | locus YER015W, strain faa2, stronger effect = lower value 0.904 | locus YER016W, strain bim1, stronger effect = lower value 0.918 | locus YER111C, strain swi4, stronger effect = lower value 0.881 | locus YER155C, strain BEM2 (second series), stronger effect = lower value 0.283 | locus YER155C, strain BEM2, stronger effect = lower value 0.734 | locus YER167W, strain BCK2, stronger effect = lower value 0.739 | locus YGL086W, strain mad1, stronger effect = lower value 0.762 | locus YGL167C, strain pmr1, stronger effect = lower value 0.894 | locus YGL173C, strain kem1, stronger effect = lower value 0.798 | locus YGL240W, strain doc1, stronger effect = lower value 0.756 | locus YGL248W, strain PDE1, stronger effect = lower value 0.636 | locus YGL253W, strain hxk2, stronger effect = lower value 0.681 | locus YGR135W, strain pre9, stronger effect = lower value 0.747 | locus YHR013C, strain ard1, stronger effect = lower value 0.771 | locus YHR027C, strain rpn1, stronger effect = lower value 0.916 | locus YHR079C, strain IRE1 (second series), stronger effect = lower value 0.887 | locus YHR129C, strain ARP1, stronger effect = lower value 0.661 | locus YHR142W, strain chs7, stronger effect = lower value 0.584 | locus YHR200W, strain rpn10, stronger effect = lower value 0.868 | locus YIL066C, strain RNR3, stronger effect = lower value 0.55 | locus YIL073C, strain SPO22, stronger effect = lower value 0.66 | locus YIR030C, strain dcg1, stronger effect = lower value 0.804 | locus YJL092W, strain hpr5, stronger effect = lower value 0.884 | locus YJL095W, strain BCK1 (second series), stronger effect = lower value 0.707 | locus YJL164C, strain tpk1, stronger effect = lower value 0.754 | locus YJL166W, strain qcr8, stronger effect = lower value 0.771 | locus YJL168C, strain set2, stronger effect = lower value 0.922 | locus YJL187C, strain SWE1 (second series), stronger effect = lower value 0.668 | locus YJL187C, strain SWE1, stronger effect = lower value 0.9 | locus YJR043C, strain POL32, stronger effect = lower value 0.724
0.398 (active) and 0.992 (inactive): locus YHR030C, strain SLT2, stronger effect = lower value
inactive: locus YBR021W, strain FUR4, stronger effect = lower value 0.949 | locus YBR229C, strain ROT2, stronger effect = lower value 0.932 | locus YCR088W, strain abp1, stronger effect = lower value 0.926 | locus YDL005C, strain med2, stronger effect = lower value 0.919 | locus YDL185W, strain tfp1, stronger effect = lower value 0.907 | locus YDR001C, strain nth1, stronger effect = lower value 0.923 | locus YDR069C, strain doa4, stronger effect = lower value 0.926 | locus YDR159W, strain sac3, stronger effect = lower value 0.998 | locus YDR334W, strain swr1, stronger effect = lower value 0.943 | locus YER110C, stronger effect = lower value 0.927 | locus YFR010W, strain ubp6, stronger effect = lower value 0.911 | locus YGL078C, strain dbp3, stronger effect = lower value 0.933 | locus YGL227W, strain vid30, stronger effect = lower value 0.92 | locus YGR252W, strain gcn5, stronger effect = lower value 0.824 | locus YHR079C, strain IRE1, stronger effect = lower value 1 | locus YHR094C, strain hxt1, stronger effect = lower value 0.939 | locus YIL125W, strain kgd1, stronger effect = lower value 0.949 | locus YJL115W, strain asf1, stronger effect = lower value 0.915 | locus YJL129C, strain trk1, stronger effect = lower value 0.916 | locus YJL134W, strain LCB3, stronger effect = lower value 0.928 | locus YJL154C, strain vps35, stronger effect = lower value 0.938
